Screens: PubChem, Broad Institute
AF4-AF9 inh: inhibitors of human MLL-AF4/AF9 interaction. P42568. AlphaScreen, biotin-AF4 peptide binding to FLAG-AF9. inhibition, % at 10 µM. hit rate 0.47% among 350,000;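 active means every replicate reaching a set inhibition limit, whatever the replicate mean, cut at about 25% in these data; inconclusive means mean inhibition reaches that limit but some replicates miss it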;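 further: 0% = plate neutral control median and 100% = total signal loss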
RAD54 inh: inhibitors of human RAD54 branch migration; Q92698; RAD54 Holliday junction branch migration, FAM/BHQ fluorescence; inhibition, % at 10.4 µM; hit rate 0.14% among 360,000; AID 602329;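 active means mean normalized replicate activity at least 40 and at least half of replicates scoring 40 or more; inconclusive means only one of the two criteria met; inactive means mean below 40 and under half of replicates reaching 40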;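 further: 0% = median of neutral control wells and 100% = median of positive control wells; inhibitors cause a drop in the FAM fluorescence signal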
RAD52 anneal inh: inhibitors of human RAD52 DNA annealing | P43351 | recombinant RAD52 DNA annealing, FRET fluorescence | inhibition, % at 18.7 µM | hit rate 0.46% among 360,000;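 active means every replicate showing at least 50% inhibition; inconclusive means mean inhibition at least 50% but not in every replicate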
Target sequence (P43351 whole entry, looked up): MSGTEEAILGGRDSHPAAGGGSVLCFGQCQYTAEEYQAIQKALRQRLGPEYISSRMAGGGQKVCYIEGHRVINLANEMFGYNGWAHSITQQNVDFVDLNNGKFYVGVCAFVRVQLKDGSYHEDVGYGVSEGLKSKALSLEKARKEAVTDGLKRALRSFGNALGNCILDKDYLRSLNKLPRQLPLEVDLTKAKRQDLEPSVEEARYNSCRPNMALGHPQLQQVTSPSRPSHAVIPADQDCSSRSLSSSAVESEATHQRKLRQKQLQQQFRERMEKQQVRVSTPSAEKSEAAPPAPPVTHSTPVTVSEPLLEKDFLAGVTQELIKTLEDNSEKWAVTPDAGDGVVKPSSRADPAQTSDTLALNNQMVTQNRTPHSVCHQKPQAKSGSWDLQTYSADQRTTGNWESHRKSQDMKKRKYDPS
dFosB activator: enhances mouse delta FosB homodimer DNA binding; P13346; purified delta FosB, TAMRA-CDK5 oligo fluorescence polarization; percent of positive-control signal above neutral wells; activation, % at 25 µM; hit rate 0.99% among 340,000; AID 493131;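 active means mean activation above about 17%, with every replicate also reaching it, limit read from the data, passing the limit was not always enough; inconclusive means only one of the two conditions met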
GSIS activator: GLuc luminescence reporter in INS-1E cells, primary screen for activators of glucose-dependent secretion of insulin; AID 743287; hit rate 0.61% among 370,000; activation, % at 16.6 µM; INS-1E GLuc reporter insulin secretion, 2-3 h;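 active means lowest replicate activation of at least 40%, so every replicate reaches that level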;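 further: 0% = median of neutral control wells and 100% = median of IBMX positive control wells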
DENV2 CPE: DENV2-induced cell death inhibition; DENV2-infected cells, cytopathic effect rescue, plate reader; CPE inhibition, % at 9.99 µM; hit rate 1.7% among 350,000; AID 651640; in the data active means CPE inhibition above about 20%, passing the limit was not always enough; inconclusive means no clear call, values can overlap the other calls; tested in BHK-21 cells;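 further: 0% = median of neutral control wells and 100% = median of positive control wells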
Active calls of the source: *; u = inconclusive; x = no result given. An excerpt weighted towards active compounds, which were near 3.1% of everything screened.

SMILES	AF4-AF9 inh	RAD54 inh	RAD52 anneal inh	dFosB activator	GSIS activator	DENV2 CPE
CCCN1CCN(CCCNC(=O)c2cc3c(=O)oc4ccc(C)cc4c3s2)CC1	-5.8	16.1	-9.3	-23.2	2.7	1.3
C[C@H](CO)N1C[C@H](C)[C@H](CN(C)C(=O)c2ccccc2)OCCCC[C@H](C)Oc2ccc(NS(=O)(=O)c3ccc(F)cc3)cc2C1=O	-3.8	1.5	6.7	x	-10.0	-3.2
C=CCOc1cccc(C(=O)N2CCC(CCC(=O)NC3CC3)CC2)c1	-8.4	-11.5	-5.4	-1.0	54.3*	-3.6
OC(CN1CCOCC1)Cn1c2ccccc2c2ccccc21 (stereo unspecified)	1.8	8.9	-0.7	-2.6	4.1	-4.0
CC(C)c1onc(C(=O)N2CCN(Cc3ccccc3)CC2)c1[N+](=O)[O-]	1.3	-7.3	-10.4	-1.0	-12.1	168.1*
C[C@@H]1CN([C@@H](C)CO)C(=O)c2cccc(NS(=O)(=O)c3cccs3)c2O[C@H]1CN(C)Cc1ccc(Oc2ccccc2)cc1	6.1	5.4	21.7	x	-33.3	6.1
COc1ccc(CN2C(=O)c3ccccc3C2C(=O)NCC2CCCO2)c(OC)c1 (stereo unspecified)	x	-4.2	x	8.3	-5.6	x
O=C1Nc2ccccc2C(=O)N(C2CCCC2)C1C(=O)NC1CC1 (stereo unspecified)	x	x	-3.4	x	-1.1	34.7*
c1ccc2c(c1)CC/C2=N/Nc1nc2ccccc2[nH]1	3.6	1.7	-10.4	30.7*	x	0.9
CCCC(=O)N1CC2(CN(C(=O)NC(C)C)C2)c2c(n(C)c3cc(OC)ccc23)[C@@H]1CO	1.5	x	-4.0	x	12.1	u
C[C@@H]1CN([C@H](C)CO)C(=O)Cc2cc(NC(=O)C3CC3)ccc2O[C@@H]1CN(C)Cc1ccncc1	-0.6	2.4	-4.6	x	13.9	21.4*
C[C@@H]1CN([C@@H](C)CO)C(=O)Cc2cc(NC(=O)Nc3cccc4ccccc34)ccc2O[C@H]1CN(C)Cc1ccc(C(=O)O)cc1	2.7	9.6	-4.5	x	0.6	-12.9
COc1ccc(-c2ccc3c(c2)[C@@H]2[C@@H](CCN2C(=O)C2CCOCC2)[C@H](CO)N3C)cc1	x	-1.3	x	x	10.4	-11.5
Cc1ccc(C(=O)Nc2ccc(CN3CCCCC3)cc2)c(C)c1	1.9	x	-16.2	0.3	2.9	34.8*
O=C1CN(c2nc3ccccc3n3cnnc23)CC(=O)N1CCc1ccccc1	25.2*	-2.4	-7.1	-2.4	x	-2.5
Cc1ccc(S(=O)(=O)Nc2ccc3c(c2)C(=O)N([C@H](C)CO)C[C@@H](C)[C@@H](CN(C)Cc2ccccc2)OCCCC[C@@H](C)O3)cc1	x	-2.1	x	x	-10.3	-22.3
Cc1onc(C(=O)N2CCN(C(c3ccccc3)c3ccccc3)CC2)c1[N+](=O)[O-]	7.2	-27.8	-7.3	3.8	3.6	19.2
C[C@@H]1CN([C@@H](C)CO)C(=O)c2cc(NS(C)(=O)=O)ccc2O[C@@H](C)CCCCO[C@H]1CN(C)C(=O)c1ccncc1	-4.5	16.7	13.6	x	17.9	68.8*
C[C@@H]1CN([C@@H](C)CO)C(=O)c2cccc(NS(C)(=O)=O)c2O[C@H]1CN(C)C(=O)Nc1ccc2c(c1)OCO2	-1.7	-3.1	-1.3	x	-0.3	-13.0
C[C@H](CO)N1C[C@H](C)[C@@H](CN(C)CC2CCOCC2)Oc2cc(-c3cccnc3)ccc2S1(=O)=O	0.1	5.1	17.7	x	17.8	2.9
Cc1cccc(NS(=O)(=O)c2ccc3[nH]c(=O)[nH]c3c2)c1C	7.6	-7.1	-13.0	-5.9	0.5	-1.5
FC(F)(F)c1cc(-c2ccccc2)nc(-n2cc(Cl)cn2)n1	4.5	-1.4	-14.6	-19.7	51.2*	3.8
Cc1ccc(NC(=O)c2oc3ccc(S(=O)(=O)N4CCOCC4)cc3c2C)cc1C	x	3.1	x	2.2	79.3*	x
COc1ccc2c3c([nH]c2c1)[C@@H](CO)N(C(=O)C1CCOCC1)CC31CN(C)C1	2.2	x	x	x	9.8	89.7*
Cc1ccc(Sc2ncccc2C(=O)NCc2cc([N+](=O)[O-])ccc2O)cc1C	0.8	-22.6	-13.5	-10.1	-37.6	58.4*
CCOC(=O)c1c(NC(=O)COC(=O)c2cnccn2)sc(C(=O)NC)c1C	2.1	-1.4	-1.2	39.1*	-0.2	0.4
COc1ccc(NC(=O)COc2ccc(C(=O)NC3CCCc4ccccc43)cc2OC)cc1 (stereo unspecified)	x	x	x	4.2	175.6*	x
